Results reported in PubChem BioAssay.

Assay: binders of probe aFST on microarray, primary screen, stem cell growth factor project, biochemical, small-molecule microarray, fluorescence 635/667 (AID 1086);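 also: score merges 667 nm fluorescence with signal-to-noise of each printed compound spot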
Conditions: higher = more signal

| SMILES | composite z-score |
| --- | --- |
| C=C(CCCC)/C(=C/C[C@H](OC(C)=O)c1ccc(CO)o1)c1cc(C(=O)OC)ccc1OC | 0.439 |
| CC(C)(C)OC(=O)CC[C@]1(C(=O)NCC(O)CO)N=C(c2ccc(OCCCO)cc2)O[C@H]1c1ccccc1CN=[N+]=[N-] (stereo not given in full) | 1.68 |
| COC(=O)[C@@]1(Cc2ccc(OC)cc2)[C@H]2c3cc(C(=O)N(C)C)n(Cc4ccc(OC)c(OC)c4)c3C[C@H]2CN1C(=O)c1ccccc1 | 1.39 |
| [N-]=[N+]=NCc1ccccc1C[C@@]1(C(=O)NCc2ccccc2)N=C(c2ccc(OCCCO)cc2)O[C@@H]1c1ccccc1CN=[N+]=[N-] | 0.803 |
| [N-]=[N+]=NCc1ccccc1[C@H]1OC(c2ccc(OCCCO)cc2)=N[C@@]1(Cc1ccccc1)C(=O)O | 0.554 |
| NC(=O)NCC#Cc1ccc2c(c1)[C@]1(C(=O)N2)[C@H](C(=O)NC[C@H](O)c2ccccc2)[C@H]2C(=O)O[C@H](c3ccccc3)[C@H](c3ccccc3)N2[C@@H]1c1ccccc1OCCO | 0.213 |
| C=C(C(=O)CC[C@H](OC(=O)c1cccnc1)c1ccccc1OCCO)C(C)C | 0.106 |
| COc1ccc([Si](C)(C)[C@@H]2[C@@H](CCO)O[C@]3(C(=O)N(Cc4ccc(N5C(=O)c6cccc7cccc5c67)cc4)c4ccccc43)[C@H]2C)cc1 | -0.292 |
| COc1ccc([Si](C)(C)[C@H]2[C@H](CCO)O[C@@]3(C(=O)N(Cc4ccccc4)c4ccc(N5C(=O)COc6ccccc65)cc43)[C@@H]2C)cc1 | 0.0228 |
| O=C1C2C=CC(C(O)c3ccccn3)N(Nc3ccccc3F)C2C(=O)N1c1ccccc1 (stereo not given) | 0.19 |
| CN(C)CCCC[C@@H]1NC(=O)[C@@H]2C[C@H](C(=O)NCCCCCN)[C@H](c3ccc(O)cc3)N2C1=O | 0.0993 |
| O=C(NCC(O)CO)[C@@]1(Cc2ccccc2)COC(c2ccc(OCCCO)cc2)=N1 (stereo not given in full) | 0.112 |
| CCOC(=O)N1C(c2ccc(OCCCO)cc2)=NC(C(=O)OC)N1C(=O)OCC (stereo not given) | 0.424 |
| CO[C@H]1O[C@H](CO)[C@@H](OC(=O)Nc2cccc(F)c2)[C@H](OC(=O)Nc2ccccc2-c2ccccc2)[C@@H]1OC(=O)Nc1ccccc1-c1ccccc1 | 1.02 |
| O=C1OCC=C[C@H]2OC34C=CCN(c5ccc6ccccc6c5)C(=O)[C@H]3N(CCO)C(=O)[C@@H]4[C@@H]12 (stereo not given in full) | -0.127 |
| COc1cc2c(cc1O)C(c1ccc(CN3CCCC3)cc1)N(Cc1sc3ccccc3c1Cl)CC2 (stereo not given) | 1.38 |
| O=C1OCC=C[C@H]2OC34C=CCN(c5ccc(Cl)cc5)C(=O)[C@H]3N(CCCO)C(=O)[C@@H]4[C@@H]12 (stereo not given in full) | -0.415 |
| NC(=O)[C@@]1(CCS(=O)(=O)c2ccccc2)N=C(c2ccc(OCCCO)cc2)O[C@H]1c1ccccc1 | 0.893 |

| SMILES | composite z-score |
| --- | --- |
| CC(=O)NCCCC[C@@H]1NC(=O)[C@@H]2C[C@H](C(=O)NCc3ccc(F)cc3)[C@H](c3ccc(O)cc3)N2C1=O | -0.21 |
| O=C1OCCC=C[C@H]2OC34C=CCN(c5ccc6ccccc6c5)C(=O)[C@H]3N(CCCCCCO)C(=O)[C@@H]4C12 (stereo not given in full) | -0.514 |
| Cc1ccc(F)cc1S(=O)(=O)N[C@@H]1CCN(Cc2ccc(C(F)(F)F)cc2)C1 | -0.47 |
| CC(C)NC(=O)[C@@]1(c2ccc([N+](=O)[O-])cc2)CC(=O)N(C(C)C)[C@@H]1c1ccc(CO)cc1 | -1.08 |
| C=CCC(OC(C)=O)[C@@H]1[C@@H](N(Cc2ccc(-c3ccccc3)cc2)C(=O)c2ccc(C)cc2)c2cc(OCCCO)ccc2N1C(=O)c1ccc2ccccc2n1 (stereo not given in full) | 0.13 |
| C=CCC(OC(C)=O)[C@@H]1[C@@H](N(Cc2cc3ccccc3o2)C(=O)c2ccc(C)cc2)c2cc(OCCCO)ccc2N1C(=O)c1ccc(-c2ccccc2)cc1 (stereo not given in full) | -0.21 |
| COCCCNC(=O)[C@@]1(Sc2ccc(C)cc2)CC(=O)N(Cc2ccccc2)[C@@H]1c1ccc(CO)cc1 | -0.217 |
| COc1ccc(C(=O)Nc2cccc(CN3C(=O)[C@@]4(O[C@@H](CCn5cc([C@H](O)c6ccccc6)nn5)[C@H]([Si](C)(C)c5ccc(OC)cc5)[C@H]4C)c4ccccc43)c2)cc1 | 0.179 |
| CN1C(=O)C2C=CC(C(O)c3ccccc3)N(NC(=O)OC(C)(C)C)C2C1=O (stereo not given) | 0.868 |
| [N-]=[N+]=NCc1ccccc1C[C@]1(C(=O)NCc2ccccc2)COC(c2ccc(OCCCO)cc2)=N1 | 0.534 |
| C=CC[C@@]1(C(=O)NCCN2CCOCC2)N=C(c2ccc(OCCCO)cc2)O[C@@H]1c1ccccc1CN=[N+]=[N-] | 1.65 |
| C=CCOC(=O)[C@@H]1[C@H]2C(=O)O[C@H](c3ccccc3)[C@H](c3ccccc3)N2[C@H](c2ccc(OCCOC(=O)[C@H]3C[C@H]4C(=O)N[C@@H](CCCC[N+](C)(C)C)C(=O)N4[C@H]3c3cccc(OCCO)c3)cc2)[C@@]12C(=O)Nc1ccc(I)cc12 | 0.166 |
| COc1ccc([Si](C)(C)[C@H]2[C@H](CC(=O)N3Cc4ccccc4C[C@H]3CO)O[C@@]3(C(=O)N(Cc4cccc(I)c4)c4ccccc43)[C@@H]2C)cc1 | -0.186 |
| C=CCCN(CC#C[C@H]1Oc2ccccc2S(=O)(=O)N2CCC[C@@H]12)S(=O)(=O)c1ccc(C)cc1 | 0.0279 |
| C[n+]1ccc2ccc(O)cc2c1 | -0.173 |
| COc1ccc([Si](C)(C)[C@@H]2[C@@H](CCO)O[C@]3(C(=O)N(Cc4cccc(N5CCCCC5=O)c4)c4ccccc43)[C@H]2C)cc1 | 0.263 |
| Cc1ccc(N2C(=O)c3ccccc3[C@@H](C(=O)NC(C)C)[C@@H]2c2ccc(CO)cc2)nc1 | -1.08 |
